In PubChem BioAssay (EPA / NIEHS):
Active and inactive are the calls of the source. The calls were made as follows: active = hit-call score of the fitted dose curve at least 0.9, where 1 is the maximum; inactive = score below 0.9.

Assay: ATG_M_06_CIS: Attagene CIS-FACTORIAL HepG2 Assay for M06 Transcription Factor (Internal Marker) (AID 2282950)
Details: HepG2 Attagene CIS-FACTORIAL M06 internal marker reporter; actives raise or lower the signal
Experimental: ATG_CIS is a cell-based, multiplexed-readout assay that uses HepG2, a human liver cell line, with measurements taken at 24 hours after chemical dosing in a 24-well plate.ATG_M_06_CIS is one of 52 assay component(s) measured or calculated from the ATG_CIS assay. It is designed to make measurements of mRNA induction, a form of inducible reporter, as detected with fluorescence intensity signals by Reverse transcription polymerase chain reaction (RT-PCR) and Capillary electrophoresis technology.Data from the assay component ATG_M_06_CIS was analyzed into 1 assay endpoint. This assay endpoint, ATG_M_06_CIS, was analyzed with bidirectional fitting relative to DMSO as the negative control and baseline of activity. Using a type of inducible reporter, measures of mRNA for gain or loss-of-signal activity can be used to understand the background control at the transcription factor-level as they relate to the gene . Furthermore, this assay endpoint can be referred to as a secondary readout, because this assay has produced multiple assay endpoints where this one serves a background control function. To generalize the intended target to other relatable targets, this assay endpoint is annotated to the background measurement intended target family, where the subfamily is internal marker.
Human liver HepG2 cells are transiently transfected with multiple reporter transcription units (MRTUs) in 6-well plates using FuGene 6 reagent (Roche; 3 ml FuGene/1 mg DNA). The MRTU constructs are regulated by a cis-regulating element (promoter). […] A major difference between the CIS and TRANS system is that in CIS activities of endogenous TFs are measured, whereas the TRANS assay evaluates changes in activities of exogenous, chimeric NR-Gal4 proteins. […] At the end of 24 hour incubation, total RNA was isolated using TriZol reagent (Invitrogen). The isolated RNA is then reverse-transcribed using oligo(dT) primer and Mo-MLV reverse transcriptase (Invitrogen) with DNAse I (Ambion) treatment for 30 min. The one-tenth of the produced cDNA was amplified by PCR using Taq DNA polymerase (Invitrogen) and two reporter sequence-specific primers. The PCR products were fluorescently labeled by primer extension with 6-arboxyfluorescein (6-FAM) 5'-labeled reporter sequence-specific primer (2 min at 95 C, 20 s at 68 C and 10 min at 72 C) and these products were digested with 5U of HpaI (New England Biolabs) for 2h at 37 C. The fragments were purified using Qiaquick PCR columns (Qiagen), analyzed on an ABI 3130xL genetic analyzer (Applied Biosystems) with peak positions identified by using a set of X-rhodamine (ROX)-labeled MapMarker1000 molecular weight standards (BioVentures). The raw capillary electrophoresis data was processed using Attagraph software (Attagene).

Structure (SMILES) | outcome
CCC(C)c1ccc(O)cc1 (stereo not given) | inactive
Brc1ccc(Oc2ccccc2)cc1 | inactive
CNC(=O)Oc1cccc2c1OC(C)(C)C2 | inactive
CCCSC(=O)N(CCC)CCC | inactive
CC(C)N(Cc1ccccc1)C(=O)C(C)(C)C | inactive
CCCCC(CC)COC(=O)c1ccc(C(=O)OCC(CC)CCCC)c(C(=O)OCC(CC)CCCC)c1 (stereo not given) | inactive
CC(C)(C)C(O)(CCc1ccc(Cl)cc1)Cn1cncn1 (stereo not given) | inactive
Cc1cccc(N)c1N | inactive
[As]#[In] | inactive
O=C1CCCO1 | inactive
Oc1ccccc1Cl | inactive
CCN(CC)N=O | inactive
Clc1ccccc1Cl | inactive
OCCCl | inactive
O=[N+]([O-])c1ccc(Oc2ccc(Cl)cc2Cl)cc1 | inactive
Nc1ccc(Cc2ccc(N)cc2)cc1 | inactive
OCCOCCO | inactive
CCCCOC(=O)c1ccccc1C(=O)OCc1ccccc1 | inactive
CC(C)(C)OOC(=O)c1ccccc1 | inactive
CO[C@@H]1[C@H](OC(=O)NC(=O)CCl)CC[C@]2(CO2)[C@H]1[C@@]1(C)O[C@@H]1CC=C(C)C | inactive

Structure (SMILES) | outcome
Cc1cc(N=Nc2ccccc2C)ccc1N | inactive
O=[N+]([O-])C(Br)(CO)CO | inactive
ClCCOCCCl | inactive
CC(O)CCO (stereo not given) | inactive
COP(=S)(OC)SCN1C(=O)c2ccccc2C1=O | inactive
COC(=O)c1ccccc1N | inactive
CCN(CC)CCO | inactive
Clc1ccc(C(c2ccc(Cl)cc2)C(Cl)Cl)cc1 | inactive
CCCCCCCCOC(=O)c1ccc(C(=O)OCCCCCCCC)c(C(=O)OCCCCCCCC)c1 | inactive
Cc1ccc([N+](=O)[O-])cc1 | inactive
Clc1ccc(Cl)c(Cl)c1 | inactive
c1ccc2c(c1)-c1cccc3cccc-2c13 | inactive
c1ccc2c(c1)oc1ccccc12 | inactive
C1=Cc2cccc3cccc1c23 | inactive
CCOC(=O)[C@]1(c2ccccc2)Oc2ccccc2[C@@H]1N | inactive
Nc1ccc(N=Nc2ccccc2)cc1 | inactive
ClC1=C(Cl)[C@]2(Cl)[C@H]3[C@H]([C@@H]4C=C[C@H]3C4)[C@@]1(Cl)C2(Cl)Cl | inactive
ClC1=C(Cl)C2(Cl)C3C(Cl)C=CC3C1(Cl)C2(Cl)Cl (stereo not given) | inactive
N#CC(Br)Br | inactive
CN(C)c1ccc(C(=O)c2ccc(N(C)C)cc2)cc1 | inactive
